Assay outcomes from PubChem BioAssay.
Sampled rows, rich in hits. Any-hit rate of the full collection: about 0.77%.
RE007 growth inh: qHTS Assay for Inhibitors of the HIV-1 protein Vpr; AID 651644, 2012; S. pombe RE007 Vpr strain, BacTiter-Glo ATP luminescence, 24 h; Potency, µM (doses to about 92.2 µM), most hits filed as inhibitors; 0.21% of 360,000 active; active = well fitted falling curve with a large enough effect; inconclusive = small, poorly fitted or top-dose-only effect; inactive = no such curve, though single readings can be large or run the other way; also: nearly all actives have a fitted effect of over 50% in size
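Fission yeast RE007 carrying one integrated HIV-1 vpr copy, seeded at OD 0.01 in PMG+AL medium with 23 nL pinned compound. Grown 24 h at 30 degrees; viability read by BacTiter-Glo luminescence after 5 min.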
LmPK inh: qHTS Assay for Inhibitors of Leishmania Mexicana Pyruvate Kinase (LmPK); Q27686; purified LmPK, Kinase-Glo ATP luminescence, 1 h; Potency, µM (titrated, usually from 57.5 µM), actives largely listed as inhibitors; 0.37% of 290,000 active
Target sequence (Q27686 whole entry, looked up): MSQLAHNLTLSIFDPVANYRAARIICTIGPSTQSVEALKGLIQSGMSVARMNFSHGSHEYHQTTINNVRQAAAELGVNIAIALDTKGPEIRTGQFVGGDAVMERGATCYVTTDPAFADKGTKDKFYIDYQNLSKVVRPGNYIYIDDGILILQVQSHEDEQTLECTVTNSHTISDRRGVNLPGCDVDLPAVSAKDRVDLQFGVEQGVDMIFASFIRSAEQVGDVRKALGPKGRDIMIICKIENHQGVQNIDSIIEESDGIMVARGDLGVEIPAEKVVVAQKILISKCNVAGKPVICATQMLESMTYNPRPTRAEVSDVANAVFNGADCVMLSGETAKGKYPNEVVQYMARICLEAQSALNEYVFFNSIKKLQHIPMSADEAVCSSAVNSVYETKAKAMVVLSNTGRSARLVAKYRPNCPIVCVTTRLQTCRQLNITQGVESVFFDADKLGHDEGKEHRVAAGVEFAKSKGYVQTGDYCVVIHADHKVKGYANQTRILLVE
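In 50 mM imidazole pH 7.2 with 7 mM MgCl2, LmPK (0.1 nM) turned over PEP (0.5 mM) and ADP (0.1 mM) for 1 h at room temperature. Luciferase read-out of ATP.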
TbPYK inhibitor: qHTS of Trypanosoma Brucei Inhibitors | AID 624173, 2012 | 0.12% of 410,000 active | pyruvate kinase (Trypanosoma brucei), Q57TT1 | Potency, µM (titrated, usually from 76.8 µM), usual class: inhibitors | TbPYK enzyme, Kinase-Glo Plus ATP luminescence, 45 min; also: nearly all actives have a fitted effect of over 50% in size
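ADP (130 uM final) triggers the TbPYK reaction after compound addition; incubation is 45 min at room temperature. Kinase-Glo Plus is then added and luminescence imaged. Normalized data are fitted to concentration-effect curves.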
NS1 inh: qHTS Assay for Inhibitors of Influenza NS1 Protein Function; Potency, µM (series often up to 46.1 µM); 0.4% of 270,000 active; AID 2326, 2010; calls by dose curve; also: actives are rising curves; nearly all actives have a fitted effect of over 50% in size
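S. cerevisiae expressing influenza A NS1, grown in glucose, washed, then diluted 1:100 into pH 6.0 -URA galactose medium with 23 nl compound. Growth recovery read as OD600; NS1-free strain serves as control.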
LmPK confirm: Confirmation Assay for Inhibitors of Leishmania Mexicana Pyruvate Kinase (LmPK); shares compounds with LmPK inh; purified LmPK, Kinase-Glo ATP luminescence, 1 h; Potency, µM (series often up to 57.5 µM), most hits filed as inhibitors; 40% of 150 active; AID 2559, 2010;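 active = compounds giving a full or partial concentration-response curve, as inhibitors or activators; inconclusive = weak, top-dose-only or unclear curve responses; inactive = no response at any tested dose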
A number is an active result; i = inactive; ? = inconclusive; nt = no result given; [ ] = another dose, or the depositor's remark. Unless noted, calls follow the shape of the dose curve; as a rule, active = well fitted curve in the direction sought with a large enough effect; inconclusive = small, poorly fitted or top-dose-only effect, or another doubt; inactive = no such curve, though single readings can be large; an effect the other way counts as inactive or inconclusive.

SMILES	RE007 growth inh	LmPK inh	TbPYK inhibitor	NS1 inh	LmPK confirm
CC(=O)Oc1ccc(-c2nc(-c3cccnc3)no2)cc1	i	5µM	i	i	5.8µM
CCN(CC)c1ccc(NC(=O)c2cccn2-c2nnc(N3CCCCC3)s2)c(C)c1	nt	nt	i[15.4 µM]	nt	nt
C[C@@H]1CC[C@@H]2N(C1)C[C@H]1[C@@](O)([C@H](O)C[C@]3(O)[C@H]4CC[C@H]5[C@]6(O)O[C@]4(C[C@]13O)[C@@]5(C)CC[C@@H]6O)[C@@]2(C)O	nt	nt	nt	i	nt
CN(C)c1ccc(NC(=O)Cn2cc(S(=O)(=O)Cc3ccccc3Cl)c3ccccc32)cc1	nt	nt	i	nt	nt
COC(=O)c1ccc(Nc2nc(C)cc(C)n2)cc1	i	i	i	i	i
S=c1[nH]cc(-c2ccc(Cl)cc2)n1Cc1ccccc1	i	i	i	i	nt
CCCCCCC(=O)O[C@@H]1CC[C@H]2[C@@H]3CCc4cc(O)ccc4[C@H]3CC[C@]12C	nt	nt	i	nt	nt
Cc1ccc(S(=O)(=O)N2CCN(Cc3ccccc3C(F)(F)F)CC2)cc1	i	i	i	i	i
COc1ccc(OC)c2[nH]c(=O)c(CCNS(=O)(=O)c3ccc(C)cc3)cc12	i	i	i	i	i
O=C(Nc1cccc(O)c1)C(=O)Nc1ccccn1	?	7.94µM	?	i	20.6µM
COc1ccc(CN(CCC#N)C(=S)NC(=O)c2ccccc2)cc1	i	20µM	?	i	nt
CC(C)NC(=O)c1cc(-c2ccco2)nn1-c1ccc(Cl)cc1	i	i	?	i	nt
COc1ccc2nc(N(CCN(C)C)C(=O)c3ccc4ncsc4c3)sc2c1	i	nt	i	nt	nt
CCc1cccc(NC(=O)CSc2ncc3c(n2)-c2ccccc2N(CC)S3(=O)=O)c1	nt	nt	i	nt	nt
CCCCc1nc2c(c3c1C[C@H](C)OC3)CN(S(=O)(=O)c1ccc(C#N)cc1)CC2	nt	i[11.5 µM]	nt	nt	nt
COc1ccc(C(=O)NCC23C=CC(O2)C2C(=O)N(Cc4ccccc4)C(=O)C23)cc1 (stereo not drawn)	25µM	i	i	i	nt
CCOc1ccc(N2C(=O)CN=C2Nc2ccccc2Cl)cc1	i	i	i	i	i
O=c1ccn(C2OC(COP(=O)(O)OC3C(CO)OC(n4ccc(=O)[nH]c4=O)C3O)C(O)C2O)c(=O)[nH]1 (stereo not drawn)	nt	nt	i	nt	nt
Cc1ccccc1N=CC1=C(O)c2ccccc2C1=O	?	4µM	?	i	15µM
CC(C)(C)NC(=O)C(c1ccncc1)N(C(=O)Cn1nnc(-c2ccc(F)cc2)n1)c1ccccc1 (stereo not drawn)	i	8.9µM	i	i	i
COC(=O)c1ccc(C(=O)OC)c(NC(=O)c2cnn3c(C(F)F)cc(-c4ccccc4)nc23)c1	nt	nt	i	nt	nt
COc1cc(/C=C2\SC(=O)N(c3ccccc3Cl)C2=O)cc([N+](=O)[O-])c1O	35.5µM	i	i	i	nt
CO[C@@H]1C[C@H](O[C@H]2[C@@H](C)[C@H](O[C@@H]3O[C@@H](C)C[C@@H](N(C)C)[C@@H]3OC(C)=O)[C@H](C)C[C@]3(CO3)C(=O)[C@H](C)[C@H](OC(C)=O)[C@H](C)[C@H](C)OC(=O)[C@@H]2C)O[C@H](C)[C@@H]1OC(C)=O	nt	nt	i	nt	nt
O=C(COc1ccc2ccccc2c1)Nc1nccs1	?	i	i	i	nt
COc1ccccc1OCC(=O)Nc1ccncc1	i	i	i	i	nt
SMILES	RE007 growth inh	LmPK inh	TbPYK inhibitor	NS1 inh	LmPK confirm
CCOc1ccc(/C=N/NC(=O)COc2ccccc2-c2ccccc2)cc1	i	i	i	i	i
CCN(CC)CCNC(=O)c1c(C)[nH]c(/C=C2\C(=O)Nc3ccc(F)cc32)c1C	nt	nt	i	nt	nt
COc1ccccc1Cn1c(CNS(=O)(=O)c2c(C)cc(C)cc2C)nc2cccnc21	nt	nt	i	nt	nt
Cc1ccc(-c2nnc(N(C)C(=O)c3cccnc3)s2)cc1	i	i	i	i	i
Cc1ccnc(NC(=O)c2ccc3c(c2)OCO3)c1	?	14µM	?	i	16µM
O=c1cc(N=Nc2ccc(O)cc2)[nH]c(=O)[nH]1	nt	nt	nt	i	nt
Fc1ccc(-c2nc3n(n2)Cc2ccccc2-3)cc1	?	3.55µM	i	i	?
CCOC(=O)Cc1csc(NC(=S)NC(=O)c2ccc([N+](=O)[O-])cc2)n1	i	7.1µM	i	i	?
CCCSS/C(CCO)=C(/C)N(C=O)Cc1cnc(C)nc1N	nt	nt	i	nt	nt
Nc1ccc2nc(-c3ccccc3)sc2c1	?	8.9µM	?	i	16µM
NS(=O)(=O)c1ccc(N/N=C/c2cn(-c3ccccc3)nc2-c2ccccc2)c([N+](=O)[O-])c1	i	i	i	i	nt
Cc1ccc(C(=O)NNC(=O)CSc2nnc(-c3ccncc3)n2-c2ccc(C)cc2)cc1	nt	i	nt	i	i
O=C(Nc1ccc(N2CCOCC2)cc1)c1cn2ccccc2n1	i	2.8µM	?	i	16µM
CN[C@H](C)CCC=C(C)C	nt	nt	i	nt	nt
O=C(COc1ccccc1F)Nc1ccc2oc(-c3cccc(Cl)c3)nc2c1	nt	nt	i	nt	nt
CCCN1CCCC(c2cccc(O)c2)C1 (stereo not drawn)	nt	nt	nt	i	nt
CCN(Cc1ccncc1)Cc1cn(C)nc1-c1ccc(Oc2ccccc2)cc1	i	i	i	i	i
O=C1c2ccccc2C(=O)C1c1ccnc2ccccc12	i	7.08µM	i	i	?
COc1ccc(OC)c(S(=O)(=O)n2ccnc2)c1	nt	nt	nt	i	nt
Oc1cc2c(cc1O)C1c3ccc(O)c(O)c3OCC1(O)C2 (stereo not drawn)	i	?	10µM	i	nt
O=CN/C=C/c1cc(O)ccc1O	i	4.5µM	i	i	?
COc1cc(/C=C2/C(=O)CNC2=O)ccc1O	i	i	?	nt	nt
CC1(C)CCC(C)(C)c2c1ccc(O)c2Cc1c(O)ccc2c1C(C)(C)CCC2(C)C	nt	nt	nt	i	nt
COc1ccc(C(=O)Nc2cccc(OC)c2)cc1	?	?	?	i	?
COc1ccc(OC)c(NC(=O)Cc2c(C)n(C(=O)c3ccc(Cl)cc3)c3ccc(OC)cc23)c1	nt	nt	i	nt	nt
SMILES	RE007 growth inh	LmPK inh	TbPYK inhibitor	NS1 inh	LmPK confirm
O=C1C(Cl)=C(NC(=O)c2ccccc2)C(=O)C(Cl)=C1NC(=O)c1ccccc1	i	1.1µM	?	i	?
O=C(/C=C\Nc1ccccn1)c1ccc(Cl)cc1	i	12.6µM	i	i	nt
c1cncc(CNCc2cccnc2)c1	nt	nt	nt	i	nt
O=C(Nc1ccccn1)c1onc2c1CCCC2	10µM	11µM	?	i	nt
Cc1oc2ccc(O)c(CN3CCN(C)CC3)c2c1C(=O)Nc1cccc(C(F)(F)F)c1	nt	nt	i	nt	nt
Cc1cc(O)c(-c2cc(O)c(C)cc2O)cc1O	i	0.708µM	?	i	?
Cc1[nH]n(-c2ccccc2)c(=O)c1C(c1ccc([N+](=O)[O-])cc1)c1c(C)[nH]n(-c2ccccc2)c1=O	i	i	i	i	nt
Cc1ccccc1C(=O)N1CC/C(=N/OS(=O)(=O)O)c2ccc(Cl)cc21	nt	nt	i	nt	nt
COc1ccc(-c2cc(-c3ccccc3O)[nH]n2)cc1	?	i	i	i	nt
O=C(Nc1ccc(F)cc1F)c1ccc(-n2cnnc2)cc1	nt	nt	i	nt	nt
O=C1CCC(c2ccccc2)c2ccccc21 (stereo not drawn)	i	nt	i	nt	nt
O[C@H](CN1CC1)[C@@H](O)CN1CC1	nt	nt	nt	i	nt
CC(=O)Nc1ccc(Nc2nc(C)cc(C)n2)cc1	i	i	i	i	nt
